Reference: PubChem BioAssay (NCI)
About 83,000 compounds went through this panel and 20% of them were active in at least one assay; those are over-represented in the sample as a whole.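 Step 1: grow cells in 96-well plates. Step 2: add test compound at a single concentration. Step 3: incubate 48 h. Step 4: record percent growth.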 Calls of active or inactive are those of the source. Rule for the calls: active = growth percent below 10; inactive = the rest.

How the values were obtained:
Experiment in all cases: NCI-60 one-dose screen, 48 h (100 = growth as untreated, 0 = no growth, -100 = all killed)
Conditions in all cases: 10 µM unless noted
[1] = system: NCI-H23 lung
[2] = system: NCI-H226 lung
[3] = system: NCI-H322M lung
[4] = system: HOP-62 NSCLC
[5] = system: NCI-H460 lung
[6] = system: HOP-92 NSCLC
[7] = system: NCI-H522 lung
[8] = system: A549/ATCC NSCLC
[9] = system: 786-0 renal
[10] = system: COLO 205 colon

Measured: growth

CCN1C(=O)N(CC)C2Nn3c(s/c(=C\c4ccc(Cl)cc4Cl)c3=O)=NC21 (stereo not given)
active: [10] -23%
inactive: [1] 43.1% | [2] 98.2% | [3] 65.5% | [4] 72.3% | [5] 16.4% | [6] 68.3% | [7] 12.3% | [8] 33% | [9] 34%

CC1(C)CC(=O)C2=C(C1)N(c1ccc(OC(F)(F)F)cc1)C(N)=C(C#N)C2c1ccc(Cl)cc1 (stereo not given)
inactive: [1] 85.6% | [2] 90.7% | [3] 91.3% | [4] 72.7% | [5] 93.7% | [6] 58.5% | [7] 63.1% | [8] 76.3% | [9] 78.6% | [10] 96.6%

COc1ccc2c(c1)O/C(=C\c1cccc(OCC(=O)Nc3nc(C)c(C)s3)c1)C2=O
active: [6] -75.4% | [7] -73.8%
inactive: [1] 19.4% | [2] 92.2% | [3] 103% | [4] 101% | [5] 88.8% | [8] 12.4% | [9] 17.7% | [10] 91.6%

COC(=O)[C@]12CC[C@@H](C)[C@H](C)[C@@H]1C1=CC[C@@H]3[C@@]4(C)C(C=O)=C[C@@](C)(COC(=O)c5ccco5)C4=CC[C@@]3(C)[C@]1(C)CC2
inactive: [2] 19.1% | [3] 39.6%
active: [1] 8.23% | [4] 7.71% | [5] 2.11% | [6] -15.5% | [7] -6.14% | [8] 8.76% | [9] -8.17% | [10] -55.8%

Cn1c(-c2c(N)n(Cc3ccc(C(F)(F)F)cc3)c3nc(C#N)c(C#N)nc23)nc2ccccc21
active: [1] 1.21% | [2] -1.51% | [3] -4.98% | [5] 4.01% | [6] -48% | [7] -3.31% | [9] 3.33% | [10] -89.7%
inactive: [4] 21.3% | [8] 12%

Cc1cccc(NC(=O)N/C(N)=N/c2nc(C)c(C)s2)c1
inactive: [1] 61.9% | [2] 71.3% | [3] 82.7% | [4] 55.3% | [5] 20.2% | [6] 67.5% | [7] 24.2% | [8] 42.6% | [9] 83.1% | [10] 36%

COc1cc(CCC[P+](c2ccccc2)(c2ccccc2)c2ccccc2)cc2c1OCO2
inactive: [1] 19.1% | [2] 55.5% | [3] 79.4% | [4] 92.3% | [5] 37.9% | [6] 25.3% | [7] 13.2% | [8] 73.2% | [9] 63.9%
active: [10] 3.37%

COc1cc(/C=C/C(=O)N2CCN(C(=O)c3cc(OC)c(OC)c(OC)c3)CC2)ccc1OCCCN1C(=O)c2cccc3cccc(c23)C1=O
inactive: [1] 106% | [2] 87% | [3] 100% | [4] 94.1% | [5] 82.6% | [7] 65.4% | [8] 85.3% | [9] 73.1% | [10] 116%
active: [6] -0.534%

CC(C)(C)CC(C)(C)Nc1c(-c2ccncc2)nc2cnccn12
inactive: [1] 99.2% | [2] 90.3% | [3] 103% | [4] 104% | [5] 105% | [6] 87.1% | [7] 87.1% | [8] 96.4% | [9] 96.6% | [10] 101%

COc1ccccc1N1C(=O)/C(=C/C2=Cc3ccccc3OC2)SC1=S
inactive: [1] 97.6% | [2] 103% | [3] 92.6% | [4] 91.7% | [5] 102% | [6] 97.7% | [7] 90% | [8] 95.7% | [9] 101% | [10] 109%

O=C(/C=C/c1ccco1)c1ccc(Nc2nc(Nc3ccc(F)cc3)nc(Nc3ccc(Cl)cc3)n2)cc1
inactive: [1] 59.5% | [2] 86% | [3] 48.3% | [4] 96.2% | [5] 61.7% | [6] 44.2% | [7] 76.8% | [8] 38.3% | [9] 84.4% | [10] 35.9%

C=CCSc1nc2ccccc2cc1/C=N/O
inactive: [1] 81.9% | [2] 77.8% | [3] 81.4% | [4] 77.1% | [5] 90.4% | [6] 58.2% | [7] 76.4% | [8] 92.5% | [9] 100% | [10] 94.1%

O=S(=O)(Nc1cccc(Cl)c1)c1ccc(-c2cnc(C3CC3)o2)cc1
inactive: [1] 29.3% | [2] 40.9% | [3] 48.1% | [4] 31.9% | [5] 16.5% | [6] 20.5% | [8] 38.4% | [9] 28.4%
active: [7] -1.89% | [10] 0.342%

O=C(N=c1oc2ccccc2cc1-c1cc2ccccc2[nH]1)c1ccc(Cl)cc1
inactive: [1] 29.4% | [2] 84.6% | [3] 53.5% | [4] 63.1% | [5] 77.2% | [6] 24% | [7] 14.2% | [8] 51.3% | [9] 70.7% | [10] 69.7%
